The record followed here is PubChem BioAssay (NCI).

Among the test systems are HCT-15 colon; HT29 colon; SNB-75 CNS; SNB-19 CNS; U251 CNS; PC-3 prostate; SK-MEL-5 melanoma; UACC-62 melanoma; LOX IMVI melanoma; SK-MEL-28 melanoma; SK-MEL-2 melanoma; SN12C renal; UO-31 renal; TK-10 renal; ACHN renal; CAKI-1 renal; A498 renal; CCRF-CEM leukemia; MOLT-4 leukemia.
Holding throughout (test): NCI-60 one-dose screen, 48 h (100 = growth as untreated, 0 = no growth, -100 = all killed)
Details in all cases: 10 µM unless noted

This is part of a sample that, as a whole, favours compounds with a hit. Of some 83,000 tested, about 20% had one in any assay.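 How to read the values: 0–100, growth inhibition (40 = 60% inhibited); 0, no net growth; -100 to 0, cell death (-40 = 40% of starting cells died; -100 = all dead).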 A number with no mark means an inactive call. Calls of active or inactive are those of the source. The calls were made as follows: active = growth percent below 10; inactive = the rest.

With `O=c1oc2cc(OS(=O)(=O)c3ccc(F)cc3)ccc2c2c1CCCCC2`, the growth is 26.8% with HCT-15 colon; 27.5% in the test on HT29 colon; 80.9% in the test on SNB-75 CNS; 78.1% in the test on SNB-19 CNS; 57.6% in the test on U251 CNS; 44.6% in the test with PC-3 prostate. Also, the growth was 32.8% in the test with SK-MEL-5 melanoma; 65.3% with UACC-62 melanoma; 88.1% in the test on LOX IMVI melanoma; 86.1% in the test with SK-MEL-28 melanoma; 72% in the test with SK-MEL-2 melanoma; 70.1% in the test on SN12C renal. In addition, the growth in the test on UO-31 renal was 50.2%; with TK-10 renal, 89.6%; in the test with ACHN renal it was 84.9%; in the test on CAKI-1 renal, 86.7%; with A498 renal it was 83.4%; in the test on CCRF-CEM leukemia, 36%. The growth in the test on MOLT-4 leukemia was 63.8%.
As to `COc1cc(NC(=O)CSc2nc3ccc(C)cc3c(=O)n2-c2ccccc2)cc(OC)c1OC`, the growth was 81.1% with HCT-15 colon; 109% in the test on HT29 colon; 57.4% with SNB-75 CNS; 88% in the test on SNB-19 CNS; 93.9% with U251 CNS; 82% in the test on PC-3 prostate. In addition, the growth with SK-MEL-5 melanoma is 77.8%; in the test with UACC-62 melanoma, 77.5%; in the test with LOX IMVI melanoma, 75.9%; in the test with SK-MEL-28 melanoma it was 83.7%; in the test on SK-MEL-2 melanoma it was 86.5%; with SN12C renal it was 92.8%. Further, the growth was 51% in the test on UO-31 renal; 104% in the test with TK-10 renal; 90.2% in the test with ACHN renal; 88.4% with CAKI-1 renal; 62.7% with A498 renal; 83.9% in the test on CCRF-CEM leukemia. In addition, the growth with MOLT-4 leukemia was 59.2%.
On to `O=C(O)Cc1ccc2c(c1)Cc1cccnc1O2`, for which the growth with HCT-15 colon is 103%; in the test with HT29 colon it was 99.8%; with SNB-75 CNS, 87.9%; with SNB-19 CNS it was 107%; in the test with U251 CNS, 102%; in the test with PC-3 prostate, 101%. Moreover, the growth in the test on SK-MEL-5 melanoma is 99.5%; with UACC-62 melanoma, 109%; in the test with LOX IMVI melanoma it was 100%; in the test on SK-MEL-28 melanoma, 109%; with SK-MEL-2 melanoma, 104%; with SN12C renal, 100%. The growth is 94% with UO-31 renal; 92.5% with TK-10 renal; 111% in the test on ACHN renal; 96.9% with CAKI-1 renal; 104% in the test with A498 renal; 100% in the test with CCRF-CEM leukemia. Besides, the growth in the test on MOLT-4 leukemia is 102%.
For `COc1ccc2c(c1)C(=O)/C(=C/c1ccc(O)cc1)O2`, the growth was 52.1% in the test with HCT-15 colon; 90.1% in the test on HT29 colon; 67.5% in the test with SNB-75 CNS; 89.3% with SNB-19 CNS; 92.9% with U251 CNS; 39.6% with PC-3 prostate. Further, the growth in the test with SK-MEL-5 melanoma is 87.8%; with UACC-62 melanoma, 77.1%; in the test on LOX IMVI melanoma it was 45.5%; with SK-MEL-28 melanoma, 92.6%; in the test on SK-MEL-2 melanoma it was 81.2%; in the test on SN12C renal, 76.8%. In addition, the growth in the test on UO-31 renal is -97.4% (active); in the test with TK-10 renal it was 75.1%; in the test with ACHN renal it was 96.4%; with CAKI-1 renal, 71.8%; in the test on A498 renal, 94.8%; in the test on CCRF-CEM leukemia, 104%. In the test with MOLT-4 leukemia, the growth was 62.8%.
With `COc1cc2nc(SCc3cc(OC)c(OC)c(OC)c3)n(Cc3ccccc3)c(=O)c2cc1OC`, the growth with HCT-15 colon is 20.1%; with HT29 colon, 10.6%; in the test on SNB-75 CNS, -16.6% (active); in the test with SNB-19 CNS, 48.8%; in the test with U251 CNS it was 29%; with PC-3 prostate it was 48.8%. The growth in the test with SK-MEL-5 melanoma is -8.17% (active); in the test with UACC-62 melanoma, 23.4%; with LOX IMVI melanoma, 37.7%; in the test with SK-MEL-28 melanoma, 39.2%; in the test with SK-MEL-2 melanoma, -9.82% (active); in the test on SN12C renal, 41.2%. Moreover, the growth in the test on UO-31 renal was 34.7%; in the test with TK-10 renal, 64.3%; in the test on ACHN renal, 39.2%; in the test on CAKI-1 renal it was 25.7%; with A498 renal, -5.24% (active); in the test on CCRF-CEM leukemia it was 23%. Moreover, in the test with MOLT-4 leukemia, the growth was 16.7%.
As for `Clc1nc(-c2cccnc2)nc2sc3c(c12)CCCCCC3`, the growth in the test with HCT-15 colon is 98.9%; with HT29 colon, 100%; in the test on SNB-75 CNS it was 91.3%; with SNB-19 CNS, 96.2%; in the test with U251 CNS, 91.3%; in the test with PC-3 prostate, 94.7%. The growth in the test on SK-MEL-5 melanoma was 96.8%; with UACC-62 melanoma it was 91.3%; in the test with LOX IMVI melanoma, 100%; with SK-MEL-28 melanoma it was 104%; with SK-MEL-2 melanoma, 105%; in the test on SN12C renal, 99.6%. Moreover, the growth in the test on UO-31 renal is 101%; in the test on TK-10 renal it was 103%; with ACHN renal it was 105%; in the test on CAKI-1 renal, 93.8%; in the test on A498 renal, 94.1%; in the test with CCRF-CEM leukemia it was 83.4%. The growth in the test on MOLT-4 leukemia was 90%.
Take `C=C1C(=O)O[C@H]2[C@H]1CC/C(COC(=O)NCc1cc(OC)cc(OC)c1)=C\CC[C@@]1(C)O[C@@H]21`: the growth in the test with HCT-15 colon was 1.86% (active); in the test with HT29 colon, -40.2% (active); in the test with SNB-75 CNS, 59.3%; in the test on SNB-19 CNS, 42.3%; in the test with U251 CNS, 40.7%; with PC-3 prostate, 30.2%. Besides, the growth is 84.9% with SK-MEL-5 melanoma; -44.9% (active) with UACC-62 melanoma; -31% (active) with LOX IMVI melanoma; -20.2% (active) with SK-MEL-28 melanoma; 23.2% in the test on SK-MEL-2 melanoma; 7.86% (active) in the test with SN12C renal. Also, the growth was -58.4% (active) with UO-31 renal; -1.01% (active) in the test on TK-10 renal; 5.79% (active) with ACHN renal; -15.1% (active) in the test on CAKI-1 renal; 68% with A498 renal; 2.4% (active) in the test on CCRF-CEM leukemia. Further, in the test with MOLT-4 leukemia, the growth is -3.45% (active).
Take `O=C(Nc1cc(C(F)(F)F)cc(C(F)(F)F)c1)Nc1ccc(OCc2nnc(-c3ccc(Cl)cc3)o2)c(F)c1`: the growth with HCT-15 colon is 13.6%; in the test with HT29 colon, 10.8%; in the test with SNB-75 CNS it was 14.8%; with SNB-19 CNS, 23%; in the test on U251 CNS, 1.55% (active); in the test with PC-3 prostate, 3.89% (active). Besides, the growth in the test with SK-MEL-5 melanoma was -29.6% (active); with UACC-62 melanoma it was 27.7%; with LOX IMVI melanoma, 3.82% (active); in the test with SK-MEL-28 melanoma it was 28.8%; with SK-MEL-2 melanoma it was -37.9% (active); in the test on SN12C renal, 11.1%. Besides, the growth with UO-31 renal was -2.51% (active); with TK-10 renal, 21.1%; in the test with ACHN renal, -6.91% (active); with CAKI-1 renal, 4.76% (active); in the test with A498 renal, -7.1% (active); in the test on CCRF-CEM leukemia it was 6.66% (active). Further, in the test with MOLT-4 leukemia, the growth is 18%.
